Source: PubChem BioAssay AID687014 (The Scripps Research Institute Molecular Screening Center, 2013)
The whole screen tested about 370,000 compounds, of which about 6,800 (1.8%) were called active.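 The calls were made as follows: active = activation above a cutoff set at the mean of all screened compounds plus 3 SD (cut at about 10% in these data); inactive = the rest.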 The entries come from a sample that favours actives as a whole.

What follows are compounds tested on Nuclear hormone receptor DAF-12 (Heterodera glycines), GAL4 fusion (assay: H. glycines DAF-12 receptor agonists, primary screen, cell-based, luminescence, HEK293, GAL4 fusion, UAS-luciferase (AID 687014;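 also: 0% = DMSO wells and 100% = sodium butyrate wells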)). Conditions: HEK293 GAL4-hgDAF12 UAS-luciferase reporter, agonist luminescence; at 6.8 µM; stronger effect = higher value; normalized to butyrate control.
With `COc1cccc(-c2cc3nc(NCCOc4ccccc4Cl)n(C)c(=O)c3s2)c1` the activation was 0.22% (inactive).
With `CC(C)(C)NC(=O)C(c1cccnc1)N(C(=O)c1cnco1)c1ccc(C(C)(C)C)cc1` (configuration not stated) the activation was -4.87% (inactive).
With `CC(C)(C)c1cnnn1-c1ccc([N+](=O)[O-])cc1` the activation was -1.27% (inactive).
With `COc1cccc(NC(=O)CSc2nccn(-c3ccc4c(c3)OCCO4)c2=O)c1` the activation was 0.16% (inactive).
In the case of `CCOc1ccc(/C=N\NC(=O)c2c(C)nc3cc(C)ccn23)cc1`, the activation is reported as -0.25% (inactive).
In the case of `COc1ccc(C=C2CCC3C(CCCC34OCCO4)C2=O)cc1` (configuration not stated), the activation is reported as 2.78% (inactive).
In the case of `CC(=O)Oc1ccc(C)cc1N1C(=O)c2ccc(C(=O)O)cc2C1=O`, the activation is reported as -2.04% (inactive).
With `Cc1cccc(NC(=O)C[C@H]2CC[C@H]3[C@@H](COc4ccc(NC(=O)Nc5ccccc5)cc4C(=O)N3C)O2)c1` the activation was -1.77% (inactive).
For `Cc1cc(Cl)ccc1-c1nc(NCCN(C)C)nc2ccsc12`, the activation was 1.09% (inactive).
With `COc1ccc(Cn2ccc3ccc(-c4ccc5ccn(Cc6ccccc6C)c5c4)cc32)cc1` the activation was 8.22% (inactive).
With `COc1ccc(C2=Nc3cc(C)ccc3OC2)cc1` the activation was 15.9% (active).
In the case of `Brc1ccc(COCCc2cn(Cc3ccccc3)c3ccccc23)cc1`, the activation is reported as 0.93% (inactive).
In the case of `O=C(NNC(=O)c1csc(-c2cccnc2)n1)Nc1ccc(Cl)cc1`, the activation is reported as -2.54% (inactive).
In the case of `O=c1[nH]c(-c2ccccc2)cn1C1CCN(Cc2ccc(-c3nc4ccc(F)cc4nc3-c3ccccc3)cc2)CC1`, the activation is reported as 2.08% (inactive).
For `O=C(OC12CCCN(C1)/C(=C/c1cccnc1)C2)C1CCCC1` (configuration not stated), the activation was -3.6% (inactive).
With `O=S(=O)(c1ccc2c(c1)OCCCO2)N1CCN(S(=O)(=O)c2c(F)cccc2F)CC1` the activation was 3.46% (inactive).
With `CN(C)c1ccc(NC(=O)c2ccncc2)c2ccccc12` the activation was -2.36% (inactive).
For `COC(=O)[C@]12C[C@H](CC(=O)N3CCN(C(=O)C4CC4)CC3)C(=O)N(CCC3=CCCCC3)C1=C[C@H](C(C)C)O[C@@H]2C1CC1`, the activation was 1.54% (inactive).
With `Clc1ccc(Cc2nnc(-c3cccs3)o2)cc1` the activation was 12.7% (active).
`O=C(N/N=C/c1sc(N2CCCCC2)nc1-c1cccs1)c1cccnc1` was tested, and the activation was 1.92% (inactive).
In the case of `O=C(NCc1cccs1)C1CCN(S(=O)(=O)c2ccccc2[N+](=O)[O-])CC1`, the activation is reported as 1.45% (inactive).
For `C=CCN=C1NC(c2ccccc2)C(C(=O)OC)=C(C)N1Cc1ccc(C(F)(F)F)cc1` (configuration not stated), the activation was 0.51% (inactive).
In the case of `CCOc1ccccc1/C=N/Nc1nc2ccccc2o1`, the activation is reported as 10.6% (active).
In the case of `CCCCNC(=O)C[C@H]1C(=O)N(Cc2ccc(OC)cc2)C2=CCCC[C@@]21C(=O)OCC`, the activation is reported as -2.38% (inactive).
`Cc1cnc(C(=O)OCC(=O)N2CCc3ccccc32)cn1` was tested, and the activation was 1.4% (inactive).
`CC(C)CNc1cccc2c1S(=O)(=O)N[C@H](C)CO2` was tested, and the activation was -0.06% (inactive).
In the case of `Oc1ccc(-c2cccc(-c3ccc(O)cc3)c2)cc1`, the activation is reported as 7.62% (inactive).
In the case of `O=C(Nc1ccc(Br)cc1)OCCN1C(=O)CCC12CCC(c1ccccc1)CC2` (configuration not stated), the activation is reported as -0.22% (inactive).
`Cc1ccc(SCCSc2ncccn2)cc1` was tested, and the activation was 17.8% (active).
In the case of `O=C(COc1cccc(-n2cnnn2)c1)NCCC1=CCCCC1`, the activation is reported as -1.74% (inactive).
`NC(=O)c1nnsc1-c1ccc(-c2snnc2C(N)=O)cc1` was tested, and the activation was 2.87% (inactive).
With `C/C(=N\NC(=O)C(N)=O)c1ccc2c(c1)OCCO2` the activation was 4.44% (inactive).
In the case of `Cc1cc(NC(=O)CSCC(=O)NC(C)c2ccccc2)no1` (configuration not stated), the activation is reported as 2.82% (inactive).
For `Cc1cccc(/C(N)=N/OC(=O)c2ccccc2Cl)c1`, the activation was 22.6% (active).
In the case of `COc1cccc(CNC(=O)CNS(=O)(=O)c2ccc3nc(C)sc3c2)c1OC`, the activation is reported as -1.09% (inactive).
`CC(C)c1cc(NCc2ccccn2)n2c(nc3ccccc32)c1C#N` was tested, and the activation was 3.15% (inactive).
In the case of `Cc1ccccc1CS(=O)(=O)Cc1ccc(C(=O)Nc2ccc(Cl)cc2)o1`, the activation is reported as -3.81% (inactive).
In the case of `CCn1c2ccccc2c2cc(NC(=O)CSc3nnc(-c4ccccc4)n3-c3ccc(C)cc3)ccc21`, the activation is reported as 1.54% (inactive).
For `O=C(CCS(=O)(=O)c1ccccc1)Nc1ccc(Cl)c(Cl)c1`, the activation was 5% (inactive).
With `Cc1cc(OC(=O)NCCc2ccc(F)cc2)ccc1F` the activation was 0.78% (inactive).
In the case of `CCOC(=O)C1CSCCS(=O)(=O)N1Cc1ccc(Cl)cc1` (configuration not stated), the activation is reported as -2.53% (inactive).
For `CC[C@@H](CCC(=O)N(c1ccccc1)c1ccccc1)C1CC1`, the activation was 0.58% (inactive).
`Cc1ccc(C)c(NC(=O)CCC(=O)N/N=C2/CC(=O)CC(C)(C)C2)c1` was tested, and the activation was -0.63% (inactive).
For `COc1ccc(-c2csc(Cc3nc(O)cs3)n2)cc1`, the activation was 21.6% (active).
In the case of `COc1ccc(C2=NN(C(=O)c3ccccc3C(=O)O)C(c3ccccc3O)C2)cc1` (configuration not stated), the activation is reported as 16.4% (active).
For `CCN(c1cccc(C)c1)S(=O)(=O)c1ccc(-c2coc(C)n2)cc1`, the activation was -2.39% (inactive).
With `CC(NC(=O)Nc1cccc([N+](=O)[O-])c1)c1ccc2c(c1)OCO2` (configuration not stated) the activation was -1.33% (inactive).
`O=C(c1ccccc1)c1ccc(-c2ccccc2C(=O)NC2CCCCN(Cc3ccc(Cl)cc3)C2=O)cc1` (configuration not stated) was tested, and the activation was 3.48% (inactive).
For `CC(C)(C)c1nnc(NC(=O)C2c3ccccc3Oc3ccccc32)s1`, the activation was 0.43% (inactive).
With `O=c1c2c(nc3n1CCCCC3)sc1c(O)cccc12` the activation was 12.6% (active).
With `O=C(O)c1ccc2c(c1)C(=O)N(c1ccc(/C=C/C(=O)c3ccccc3)cc1)C2=O` the activation was 14.1% (active).
`COC(=O)[C@]12C[C@H](CC(=O)NCc3ccc(C)o3)C(=O)N(CCC3=CCCCC3)C1=C[C@H](C(C)(C)C)O[C@@H]2C` was tested, and the activation was 1.5% (inactive).
`COc1ccc(NCc2nnc(SCc3ccccc3)n2-c2ccc(OC)cc2)cc1` was tested, and the activation was 1.53% (inactive).
For `COc1ccc(C(=O)CSc2nnc(-c3cnccn3)n2-c2ccc(C)cc2)cc1`, the activation was -1.45% (inactive).
In the case of `NC(=O)c1c(NC(=O)CSc2nnc(-c3ccco3)n2N)sc2c1CCCC2`, the activation is reported as 0.59% (inactive).
`NN=C(NN=Cc1ccccc1)c1ccccc1` was tested, and the activation was 10.3% (inactive).
For `O=C(/C=C/c1ccc2c(c1)OCCO2)c1ccc(O)cc1`, the activation was 11.8% (active).
In the case of `C=CCN1C(=O)[C@@H](CC(=O)NCC2CCCCC2)[C@]2(C(=O)OC)CCCCC=C12`, the activation is reported as 2.02% (inactive).
For `O=S1(=O)c2c(NCc3ccco3)cccc2Oc2ccccc2CN1Cc1cn(Cc2cccc(C(F)(F)F)c2)nn1`, the activation was -3.4% (inactive).
`c1csc(-c2nc(-c3ccncc3)no2)c1` was tested, and the activation was 10.9% (active).
In the case of `O=C(N/N=C/c1cccc2cccnc12)[C@H]1C[C@@H]1c1ccccc1`, the activation is reported as -1.03% (inactive).
`CC(C)C[C@H](NC(=O)CC1CCCC1)C(=O)N1CCC[C@H]1C(=O)NCc1ccccc1` was tested, and the activation was -4.65% (inactive).
